From PubChem BioAssay
Pf growth 96h – Primary qHTS for delayed death inhibitors of the malarial parasite plastid, 96 hour incubation; P. falciparum luciferase reporter growth, 96 h; Potency, µM (doses to about 28.7 µM), inactives show at the top dose activity change, negative = inhibition, actives largely listed as inhibitors; 6.9% of 320,000 active; AID 504834, 2011; further: on the % scale 0 is the no-effect control and ±100 the full control effect
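Parasite growth measured via integrated firefly luciferase reporter in P. falciparum. Infected erythrocytes at 2% hematocrit, 0.05% parasitemia final were treated 96 hours at 37 C under 5% CO2, and luminescence was read.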
Pf growth 48h – Primary qHTS for delayed death inhibitors of the malarial parasite plastid, 48 hour incubation; 5.9% of 310,000 active; AID 504832, 2011; Potency, µM (series often up to 28.7 µM), for the others: top-dose activity change, negative = inhibition, actives largely listed as inhibitors; P. falciparum luciferase growth in erythrocytes, 48 h; further: on the % scale 0 is the no-effect control and ±100 the full control effect
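A one-generation exposure of luciferase-tagged malaria parasites in RPMI 1640/Albumax erythrocyte culture, 37 C and 5% CO2. Inhibition is inferred from decreased luminescence after adding detection reagent.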
NS1 inh – qHTS Assay for Inhibitors of Influenza NS1 Protein Function | Potency, µM (doses to about 46.1 µM), for the others: top-dose activity, positive = more growth | 0.4% of 270,000 active | AID 2326, 2010; calls by dose curve; further: actives are rising curves; nearly all actives have a fitted effect of over 50% in size
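Compounds were scored for reversing the slow growth caused by influenza A NS1 in S. cerevisiae, measured by optical density at 600 nm. Assay medium contained 2% galactose at pH 6.0; NS1-free yeast of the same strain were the positive control.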
HCV inh – qHTS Assay for Inhibitors of Hepatitis C Virus (HCV) | Huh7.5.1 HCVcc-Cre infection, luciferase reporter, 44 h | Potency, µM (titrated, usually from 41.8 µM), inactives show top-dose activity change, negative = inhibition, hits mostly inhibitors | AID 651820, 2012 | 3.4% of 340,000 active; further: on the % scale 0 is the no-effect control and ±100 the full control effect
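Cells seeded at 1,000/well and cultured 4 h, then compounds added followed by HCVcc-Cre virus (~0.5 moi). After 44 h further culture, luciferase substrate was added, plates held 15 min at room temperature, and luminescence read for 15 sec.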
AMA1-RON2 inh – qHTS for Inhibitors of AMA1-RON; Towards Development of Antimalarial Drug Lead: Primary Screen | Potency, µM (top dose mostly 58.2 µM), for the others: at the highest dose activity change, negative = inhibition, usual class: inhibitors | AID 720542, 2013 | AlphaScreen AMA1-biotinylated RON2 peptide binding | 0.2% of 360,000 active;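 further: 0% = vehicle wells and -100% = peptide control; nearly all actives have a fitted effect of over 45% in size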
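AMA1 (3D7) with his tag at 25 nM final met compounds first, then biotinylated RON2 peptide at 25 nM; detection used donor plus acceptor beads, 10 µg/mL apiece, read by AlphaScreen after 30 min at room temperature.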
SARS PLpro yeast – qHTS of Yeast-based Assay for SARS-CoV PLP. Potency, µM (top dose mostly 32.9 µM), for inactives: top-dose activity, positive = growth rescue, usual class: activators. 0.19% of 330,000 active. S. cerevisiae expressing SARS-CoV PLpro, growth rescue; calls by dose curve; further: 0% is about no effect; nearly all actives have a fitted effect of over 55% in size
* = called active by the depositor; ? = inconclusive; · = not tested or not shown; [ ] = another dose, or the depositor's remark. A selection: hits, their analogues and other compounds. The true share with any hit is near 12%. Unless noted, the call rests on the fitted dose curve; in most records, active means well fitted curve in the direction sought with a large enough effect; inconclusive means small, poorly fitted or top-dose-only effect, or another doubt; inactive means no such curve, though single readings can be large; an effect the other way counts as inactive or inconclusive. Potency means the concentration at half of the fitted maximal effect.

SMILES	Pf growth 96h	Pf growth 48h	NS1 inh	HCV inh	AMA1-RON2 inh	SARS PLpro yeast
Cc1cc(-c2ccc(C(C)C)c(S(=O)(=O)N3CCC(C)CC3)c2)on1	?	12µM*	-5%	6%	6%	-2%
C/C(=N\NC(=O)CSc1nc2ccccc2s1)c1ccco1	21%	45%	-10%	-5%	52%	6%
COc1ccc(OC)c(Cc2nnc(CCC(=O)NC3CCCCC3)o2)c1	13µM*	18%	2%	-2%	-1%	-1%
O=C(CSc1nc2ccccc2[nH]1)Nc1cc(C(F)(F)F)ccc1N1CCOCC1	5.2µM*	?	-39%	?	-6%	-1%
C#CCOc1ccccc1C(N)=O	27%	10%	-3%	-2%	-1%	0%
O=C(CSc1ccc(S(=O)(=O)N2CCCC2)cn1)Nc1ccc([N+](=O)[O-])cc1C(F)(F)F	·	·	·	13µM*	-24%	·
COc1ccc(CN(C)C(=O)c2ccc(OCC(=O)Nc3cccc(C(F)(F)F)c3)c(OC)c2)c(OC)c1	?	?	·	0.56µM*	72%	·
O=[N+]([O-])c1ccc(COc2ccc(-c3[nH]ncc3-c3ccccc3)c(O)c2)cc1	6.6µM*	13µM*	5%	-27%	83%	14%
CC(C)NC(=O)c1ccc(COc2ccc(C(C)(C)C)cc2)o1	?	-15%[0.00184 µM]	-36%	?	0%	-8%
COCC(C)n1c(COc2ccccc2F)nnc1SCC(=O)c1c(N)n(C)c(=O)n(C)c1=O (centres undefined)	?	10µM*	0%	-1%	-9%	0%
c1ccc(CSc2ncnc3sccc23)cc1	-24%	9%	-1%	-20%	24%	-2%
Cc1cc2oc(=O)cc(CN3CCN(S(=O)(=O)/C=C/c4ccccc4)CC3)c2cc1C	?	10µM*	?	?	-1%	-23%
Cc1ccc(S(=O)(=O)N(C)c2ccc(OC(C)C(=O)N3CCCC3)cc2)cc1C (centres undefined)	?	12µM*	·	23%	-1%	·
Fc1ccccc1NC(=S)Nc1ccc(CN2CCOCC2)cc1	20%	144%	·	17%	-15%	-1%
CC(C)N(C(=O)CSc1ccc(S(=O)(=O)N2CCCCC2)cn1)c1ccccc1	?	8.3µM*	·	?	-13%	0%
O=C(c1ccc(Cl)cc1)C1CCCN(Cc2cccn2-c2cccnc2)C1 (centres undefined)	1%	24%	5%	-28%	-26%	0%
COc1ccc(N2CCN(c3ncnc4c3nnn4Cc3ccccc3Cl)CC2)cc1	5.2µM*	3%	24%	15%	-1%	2%
COc1ccc(/C=C2\SC(=S)N(CCCC(=O)Nc3ccc(C(=O)O)cc3)C2=O)cc1OC	?	12µM*	26%	21%	-2%	2%
C=CC[n+]1c(-c2ccc(C)cc2)csc1Nc1ccc(NC(C)=O)cc1	0%	?	-11%	-27%	-17%	-8%
CCOc1cc(/C=C/C(=O)O)ccc1OCc1ccccc1	15%	2%	·	-5%	-7%	2%
O=C(CNc1cccc(S(=O)(=O)N2CCCC2)c1)Nc1cccc(Br)c1	4.1µM*	5.2µM*	·	?	-6%	2%
NC(N)=N/N=C/c1ccc(OS(=O)(=O)c2ccccc2)cc1	-14%	2.1µM*	4%	?	-3%	3%
FC(F)(F)c1cnc(Sc2ncn[nH]2)c(Cl)c1	24%	-19%	·	1%	0%	-3%
Cc1ccccc1OCC(=O)Nc1cc(Cl)ccc1Oc1ccccc1	5.2µM*	?	5%	-2%	1%	5%
CNC(=S)N/N=C/c1cn(CCOc2cccc(OC)c2)c2ccccc12	?	?	23%	10µM*	29%	-4%
SMILES	Pf growth 96h	Pf growth 48h	NS1 inh	HCV inh	AMA1-RON2 inh	SARS PLpro yeast
CCOc1ccc(NS(=O)(=O)c2ccc(C(=O)NCc3ccncc3)cc2)cc1	-4%	?	·	7.1µM*	0%	-5%
CCCCCCSc1ccc([C@H]2N[C@@](Cc3ccccc3)(C(=O)OC)[C@H]3C(=O)N(CC)C(=O)[C@@H]23)cc1	0.47µM*	0.83µM*	·	16%	0%	1%
C#CCOCCOCCOCCNc1nc(N2CCOCC2)nc(N2CCN(C(=O)Cn3cc(CCCCN)nn3)CC2)n1	·	·	·	9%	-6%	·
CC1CCN(c2nc(CN3CCCCC3)nc3scc(-c4ccccc4)c23)CC1	1.5µM*	2.3µM*	-18%	?	-14%	-13%
O=C(C1CCCN(S(=O)(=O)c2cccc3nonc23)C1)N1CCN(c2ccccc2Cl)CC1 (centres undefined)	12µM*	12µM*	?	?	-25%	-37%
CCNc1nc(CN2CCOCC2)nc2sc3c(c12)CCC3	·	-9%	6%	?	8%	5%
S=C(Nc1ccc(Cl)cc1)c1nc2ccccc2s1	-16%	69%	6%	-25%	?	-5%
C#CCOCCOCCOCCNc1nc(N2CCN(C(=O)[C@H](C(C)C)n3cc(CCO)nn3)CC2)nc(N2CCN(C(=O)[C@H]([C@@H](C)CC)n3cc(CCCCN)nn3)CC2)n1	?	?	7%	44%[8.37 µM]	0%	-15%
CC1CCN(S(=O)(=O)c2ccc(NC(=O)CN3CCCC(C)C3)cc2)CC1 (centres undefined)	12µM*	·	-1%	-21%	0%	-4%
Cc1ccc([C@@H]2[C@@H]3C(=O)N(c4ccccc4)C(=O)[C@@H]3[C@]3(C)C(=O)N(Cc4ccccc4)CC(=O)N23)o1	2%	?	-3%	4%	1%	1%
Cc1cccn2c(=O)c3cc(C#N)c(=NC(=O)c4ccco4)n(Cc4ccco4)c3nc12	?	?	8%	?	-12%	0%
NC1=NC(=Nc2cccc(S(=O)(=O)N3CCOCC3)c2)c2ccccc21	6%	10%	8%	-11%	6%	-1%
O=C(NNc1nc(-c2ccccc2)c2cc(Br)ccc2n1)c1ccc(S(=O)(=O)N2CCCCC2)cc1	2%	-11%	?	-2%	63%	-6%
O=C(CCNS(=O)(=O)c1ccccc1)N1CCN(C(c2ccccc2)c2ccccc2)CC1	5.9µM*	?	-33%	·	·	-4%
CCN(CC)CCN(Cc1cc2cc(C)ccc2[nH]c1=O)C(=O)Nc1ccccc1OC	·	?	-4%	15%	18%	1%
C(=N\Nc1nc(-c2ccccc2)cs1)/c1cccs1	?	-79%	?	10µM*	72%	?
C=CCn1c(CCc2cc(C(C)(C)C)c(O)c(C(C)(C)C)c2)n[nH]c1=S	?	?	·	2%	44%	0%
Cc1cccc(-n2c(O)c(C=NCc3ccccn3)c3ccccc3c2=O)c1	-21%	-24%	5%	-5%	28%	4%
Nc1ccc(N2CCN(c3cccc(Cl)c3)CC2)cc1	?	-27%	?	1%	?	4%
